# HT1080 IDH1KD tx: qHTS for induction of synthetic lethality in tumor cells producing 2HG: qHTS for the HT-1080-IDH1KD cell line | HT-1080 IDH1 knockdown viability, ATP luminescence, 48 h | Potency, µM (doses to about 46.1 µM), hits mostly cytotoxic | 2% of 360,000 active
#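 Knockdown cells (IDH1KD HT-1080) received compounds 2 h after plating at 750 cells/well and were kept 48 h at 37 °C in 5% FBS RPMI. A CellTiter-Glo luminescence read gave % activity for curve fitting.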
# IL1B secr inh: qHTS for Inhibitors of Inflammasome Signaling: IL-1-beta AlphaLISA Primary Screen. AID 743279, 2014. activity change, % at 57.5 µM. 4.7% of 360,000 active. THP-1 LPS/ATP IL-1B secretion, AlphaLISA, 16 h; active compounds read low; in the data active = activity change below about -50%; inconclusive = mostly about -30% to -49%
#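 THP-1 cells pretreated 1 hr with compounds (up to 57.5 uM final), then stimulated with LPS (250 ng/mL final) plus ATP (1.25 mM final); secreted IL-1B measured by AlphaLISA after 16 hr, decreased signal indicating inhibition.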
# HT1080-NT tox: qHTS for induction of synthetic lethality in tumor cells producing 2HG: qHTS for the HT-1080-NT fibrosarcoma cell line. HT-1080-NT fibrosarcoma viability, CellTiter-Glo ATP luminescence, 48 h. Potency, µM (titrated, usually from 46.1 µM), usual class: cytotoxic. 1.6% of 360,000 active;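 also: NT is the 2HG producing partner of a matched IDH1 knockdown line; nearly all actives have a fitted effect of over 55% in size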
#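 Luminescent CellTiter-Glo readout after 48 hours of compound exposure at 37 degrees C defined viability of HT-1080-NT cells. Activity was normalized to DMSO wells and cell-free media wells; concentration-response curves were fitted and assigned curve classes.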
# TDP1 cell noCPT: qHTS for Inhibitors of human tyrosyl-DNA phosphodiesterase 1 (TDP1): qHTS in cells in absence of CPT. DT40 Tdp1-/- hTDP1 cells, no CPT, ATP luminescence, 48 h. Potency, µM (series often up to 46.2 µM), hits mostly inhibitors. 15% of 420,000 active. AID 686978, 2013; also: nearly all actives have a fitted effect of over 55% in size
#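 Seeded 400 DT40-hTDP1 cells/well (vehicle DMSO, no 20 nM CPT); pinned compounds; ≥48 hr at 37 °C; CellTiter-Glo luminescence as viability measure.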
# DT40 TDP1 CPT: qHTS for Inhibitors of human tyrosyl-DNA phosphodiesterase 1 (TDP1): qHTS in cells in presence of CPT. Potency, µM (top dose mostly 46.2 µM), usual class: inhibitors. chicken DT40 Tdp1-/-;hTDP1 cells + 20 nM CPT, ATP luminescence, 48 h. 12% of 420,000 active. AID 686979, 2013; also: nearly all actives have a fitted effect of over 55% in size
#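 Chicken DT40 Tdp1-/- cells complemented with human TDP1, 400 cells/well, exposed to compounds plus 20 nM camptothecin for at least 48 h at 37 C; viability read as ATP content by CellTiter-Glo luminescence.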
# Numbers stand for hits; - = inactive; ? = inconclusive; . = not tested or not shown; [ ] = another dose, or the depositor's remark. This is a sample that favours compounds with a hit; in the whole collection about 19% have one here. Unless noted, calls follow the shape of the dose curve; as a rule, active = well fitted curve in the direction sought with a large enough effect; inconclusive = small, poorly fitted or top-dose-only effect, or another doubt; inactive = no such curve, though single readings can be large; an effect the other way counts as inactive or inconclusive.
SMILES,HT1080 IDH1KD tx,IL1B secr inh,HT1080-NT tox,TDP1 cell noCPT,DT40 TDP1 CPT
O=c1ccc(=O)n(-c2ccccc2)[nH]1,-,-,-,?,16.4µM
Cc1ccc(NC(=O)CS(=O)c2ccccc2N)c(C)c1 (centres undefined),-,-,-,-,-
Cc1ccc(NC(=O)Cn2nnc(C(=O)NCCc3ccccc3)c2N)cc1,.,.,.,-,-
CCCN(C)CCCOc1cc2nc(N3CCCN(C)CC3)nc(NC3CCN(C)CC3)c2cc1OC,.,.,.,12.6µM,8.91µM
CC(C)CNC(=S)NC(=O)c1ccc(Cl)cc1Cl,-,-,-,?,13µM
O=C1CN(C(=O)COC(=O)COc2ccccc2)c2ccccc2N1,-,-,-,-,-
O=C(CSc1nncn1-c1ccccc1)NC1CCCCC1,-,-,-,-,-
Cn1c(SCC2CCCO2)nnc1C1CCN(Cc2ccc(-c3cccc(Cl)c3)o2)CC1 (centres undefined),.,.,.,?,-[9.04 µM]
CC(C)(O)C(=O)NNC(=S)Nc1cccc(C(F)(F)F)c1,-,-,-,-,-
Cc1cc(C(=O)Nc2ccncc2)c2ccccc2n1,-,-,-,-,-
Cc1c(C(=O)N2CCOCC2)sc(NC(=O)C(C)C)c1C#N,-,-,-,-,-
CC(C)(CN1CCC(Cc2ccccc2)CC1)NS(=O)(=O)c1ccccc1,-,?,-,?,21µM
O=C(COc1ccc(S(=O)(=O)NC2CCCCC2)cc1Cl)NCc1ccc2c(c1)OCO2,?,-,-[9.24 µM],?,?
CC1=C/C(=N\NC(=S)NCc2ccccc2)CC1,-,-,-,1.3µM,1.5µM
O=c1[nH]c(N/N=C\c2ccc3c(c2)OCO3)nc2ccccc12,-,-,-,23.1µM,?
Cc1ccc(CNS(=O)(=O)c2ccc3c(c2)n(C)c(=O)n3C)cc1,-,-,-,?,?
O=C(CN1CCN(c2nc(-c3ccc(Cl)cc3)cs2)CC1)NCc1ccco1,-,-,-,?,?
CCOC(=O)C(=CNc1cc(C)nn1-c1ccc(C)cc1)C(=O)OCC,-,-,-,9.2µM,23µM
Cc1nn(-c2ccccc2)c(C)c1NC(=O)COC(=O)/C=C/c1ccccc1,-,-,-,-,-
NC(=S)N/N=C\c1ccccc1OCc1ccccc1,-,-,-,?,29.1µM
Cc1ccccc1OC(=O)CSc1nnc(-c2ccc(F)cc2)o1,.,.,.,-,-
CCN(CC)c1ccc(S(=O)(=O)N2CCOCC2)cc1NC(=O)CNCc1ccccc1,-,-,-,20.6µM,?
CC(C)CNC(=O)COC(=O)c1cc(S(=O)(=O)N2CCCCC2)ccc1N1CCOCC1,-,-,-,-,-
O=C(c1ccccc1)N1CCN(C(=O)c2ccccc2)c2ccccc21,?,-,-,?,8.2µM
O=C(Nc1ccc(OCC(F)(F)C(F)F)c(C(F)(F)F)c1)c1ccccc1O,13µM,?,16µM,18µM,?
SMILES,HT1080 IDH1KD tx,IL1B secr inh,HT1080-NT tox,TDP1 cell noCPT,DT40 TDP1 CPT
Cc1[nH]n(-c2ccccc2)c(=O)c1/C=N/N1C(=O)c2ccc3c4c(ccc(c24)C1=O)CC3,?,-88,?,18µM,?
CCOc1ccccc1CNC(=O)Cn1nc(C)c2c(C)n(-c3ccc(C)cc3)nc2c1=O,-,-,-,?,?
Oc1ccc(-c2cn3ccccc3n2)cc1,-,-,-,?,-
Clc1ccc(CNc2ncnc3[nH]ncc23)cc1Cl,?,-,?,?,-
Fc1ccc(NCc2nnc(SCc3nnc(-c4ccccc4)o3)n2CC2CCCO2)cc1 (centres undefined),-,-,-,-,-
Cc1cc(C(=O)N/N=C\c2cc(C(C)(C)C)ccc2O)n[nH]1,?,-,?,3.26µM,20.6µM
CC(C)Nc1nc(Nc2ccccc2Cl)c2sccc2n1,-,-62.9,-,23.1µM,23.1µM
